Laboratory results taken from PubChem BioAssay (NCATS).
Records with an inconclusive call do not appear. Where a call stands in place of a potency, no number is given. The source made the active and inactive calls. Unless noted, the call rests on the fitted dose curve; in most records, active means well fitted curve in the direction sought with a large enough effect; inconclusive means small, poorly fitted or top-dose-only effect, or another doubt; inactive means no such curve, though single readings can be large; an effect the other way counts as inactive or inconclusive.

How the values were obtained:
[1] = qHTS assay for measurement of the activity of small molecule inhibitors on Zika virus induced Caspase-3 activity in human astrocytoma cells (AID 1224859)
Procedure, shortened: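 In SNB-19 cells plated at 250 cells/well and grown 16-20 h, compounds were applied 1 h before ZIKV (2 FFU/cell). Six hours later caspase-3/7 luminescence was recorded.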

[2] = biological target: Atrial natriuretic peptide receptor 1 (Homo sapiens) (UniProt P16066); experiment: Natriuretic polypeptide receptor (hNpr1) antagonism - Pilot screen (AID 1347049; calls by dose curve;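 further: HEK293 cells with hNpr1 and GloSensor cGMP luciferase stimulated by 0.1 nM hNppA; agonist-evoked cGMP luminescence read 20 min after hNppA addition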; further: potency means the concentration at half of the fitted maximal effect)
Chain of Atrial natriuretic peptide receptor 1 (Homo sapiens) (P16066 whole entry, looked up): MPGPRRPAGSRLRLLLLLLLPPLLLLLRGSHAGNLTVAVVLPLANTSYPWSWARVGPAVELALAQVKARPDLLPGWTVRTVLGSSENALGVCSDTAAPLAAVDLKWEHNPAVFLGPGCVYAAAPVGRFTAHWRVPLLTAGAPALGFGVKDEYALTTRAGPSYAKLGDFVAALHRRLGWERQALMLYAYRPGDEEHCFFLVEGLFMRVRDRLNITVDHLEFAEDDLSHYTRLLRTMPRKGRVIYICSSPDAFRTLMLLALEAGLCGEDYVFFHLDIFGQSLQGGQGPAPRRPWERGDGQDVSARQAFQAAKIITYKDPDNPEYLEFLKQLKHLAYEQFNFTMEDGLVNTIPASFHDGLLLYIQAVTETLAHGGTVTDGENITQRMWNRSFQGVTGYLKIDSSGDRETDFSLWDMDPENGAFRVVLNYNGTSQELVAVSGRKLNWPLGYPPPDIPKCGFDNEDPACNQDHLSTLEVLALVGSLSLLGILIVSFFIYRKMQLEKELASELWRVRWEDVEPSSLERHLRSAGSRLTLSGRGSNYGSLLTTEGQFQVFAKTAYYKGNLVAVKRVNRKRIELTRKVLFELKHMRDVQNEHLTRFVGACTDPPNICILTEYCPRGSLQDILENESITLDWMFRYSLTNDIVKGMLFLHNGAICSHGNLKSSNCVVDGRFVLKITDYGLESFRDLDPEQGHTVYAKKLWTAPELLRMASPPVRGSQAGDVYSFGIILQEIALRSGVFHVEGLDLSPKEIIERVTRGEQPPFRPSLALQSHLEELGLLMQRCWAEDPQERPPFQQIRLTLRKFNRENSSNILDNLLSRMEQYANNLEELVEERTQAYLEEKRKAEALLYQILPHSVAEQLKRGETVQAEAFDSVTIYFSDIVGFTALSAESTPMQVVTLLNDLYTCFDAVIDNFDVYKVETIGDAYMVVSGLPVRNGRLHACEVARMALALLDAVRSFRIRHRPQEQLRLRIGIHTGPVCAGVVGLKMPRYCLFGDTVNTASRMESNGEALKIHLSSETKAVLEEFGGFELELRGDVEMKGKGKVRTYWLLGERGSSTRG
Procedure, shortened: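 Cells expressing receptor plus cGMP biosensor are seeded and incubated overnight at 37C, then loaded with GloSensor reagent (2% final) at room temperature for 2 h. Library compounds go on for 30 min. A pre-read precedes agonist (hNppA, 0.1 nM final) and a 20-min readout.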

[3] = biological target: Atrial natriuretic peptide receptor 2 (Homo sapiens) (UniProt P20594); experiment: Natriuretic polypeptide receptor (hNpr2) antagonism - Pilot subtype selectivity assay (AID 1347050; calls by dose curve; further: potency means the concentration at half of the fitted maximal effect)
Chain of Atrial natriuretic peptide receptor 2 (Homo sapiens) (P20594 whole entry, looked up): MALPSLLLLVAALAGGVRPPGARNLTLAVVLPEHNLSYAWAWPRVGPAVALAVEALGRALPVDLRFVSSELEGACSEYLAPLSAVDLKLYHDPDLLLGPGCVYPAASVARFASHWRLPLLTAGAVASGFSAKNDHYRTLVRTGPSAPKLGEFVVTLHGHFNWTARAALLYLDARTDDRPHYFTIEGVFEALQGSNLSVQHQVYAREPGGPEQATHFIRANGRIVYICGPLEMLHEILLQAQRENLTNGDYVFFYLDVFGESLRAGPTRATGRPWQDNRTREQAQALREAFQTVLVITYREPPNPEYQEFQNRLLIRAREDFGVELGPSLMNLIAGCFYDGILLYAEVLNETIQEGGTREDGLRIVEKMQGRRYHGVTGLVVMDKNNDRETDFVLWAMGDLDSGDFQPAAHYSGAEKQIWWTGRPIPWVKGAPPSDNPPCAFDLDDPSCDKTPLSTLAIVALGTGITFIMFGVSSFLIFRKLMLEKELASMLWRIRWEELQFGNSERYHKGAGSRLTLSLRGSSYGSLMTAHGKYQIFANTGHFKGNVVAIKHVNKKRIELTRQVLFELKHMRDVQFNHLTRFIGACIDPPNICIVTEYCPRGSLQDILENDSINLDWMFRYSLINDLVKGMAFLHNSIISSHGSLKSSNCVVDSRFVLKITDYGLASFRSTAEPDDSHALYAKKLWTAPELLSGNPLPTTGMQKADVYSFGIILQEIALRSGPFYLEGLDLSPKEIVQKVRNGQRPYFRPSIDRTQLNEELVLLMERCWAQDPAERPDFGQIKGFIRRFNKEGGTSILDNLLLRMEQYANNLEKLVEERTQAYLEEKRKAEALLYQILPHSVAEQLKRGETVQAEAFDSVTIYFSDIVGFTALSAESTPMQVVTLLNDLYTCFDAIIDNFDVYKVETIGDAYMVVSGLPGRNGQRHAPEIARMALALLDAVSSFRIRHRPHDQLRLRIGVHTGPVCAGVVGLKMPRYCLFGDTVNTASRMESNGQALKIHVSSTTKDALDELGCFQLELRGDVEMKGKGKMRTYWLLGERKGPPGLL
Procedure, shortened: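 Read-out: GloSensor luminescence (CCD imager), baseline vs post-stimulation. HEK293 cells expressing hNpr2; compounds pre-incubated 30-50 min at ambient temperature; hNppC 1 nM final, 20 min.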

[4] = NS1 protein of Zika virus - qHTS assay to identify small molecule inhibitors in human HEK 293 cells (AID 1347053); further: series mostly up to about 46 µM; nearly all actives have a fitted effect of over 55% in size
Procedure, shortened: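 Compound-treated (1 h pre-infection) HEK 293 cells infected with ZIKV MR766, MOI = 0.5; after 24 h at 37 C, NS1 read by TR-FRET; data normalized to uninfected and infected controls.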

[5] = biological target: T1, Tyrosine-protein phosphatase non-receptor type substrate 1 (Homo sapiens) + Leukocyte surface antigen CD47 (Homo sapiens) (UniProt P78324+Q08722); experiment: CD47-SIRPalpha protein protein interaction - LANCE assay qHTS validation (AID 1347057; active means well fitted curve in the direction sought with a large enough effect in the signal ratio, with a control signal flat, not every such curve was filed as active; the % refers to the signal ratio; further: series mostly up to about 38 µM)
T1 sequence (P78324 whole entry, looked up, the tested form may be a part): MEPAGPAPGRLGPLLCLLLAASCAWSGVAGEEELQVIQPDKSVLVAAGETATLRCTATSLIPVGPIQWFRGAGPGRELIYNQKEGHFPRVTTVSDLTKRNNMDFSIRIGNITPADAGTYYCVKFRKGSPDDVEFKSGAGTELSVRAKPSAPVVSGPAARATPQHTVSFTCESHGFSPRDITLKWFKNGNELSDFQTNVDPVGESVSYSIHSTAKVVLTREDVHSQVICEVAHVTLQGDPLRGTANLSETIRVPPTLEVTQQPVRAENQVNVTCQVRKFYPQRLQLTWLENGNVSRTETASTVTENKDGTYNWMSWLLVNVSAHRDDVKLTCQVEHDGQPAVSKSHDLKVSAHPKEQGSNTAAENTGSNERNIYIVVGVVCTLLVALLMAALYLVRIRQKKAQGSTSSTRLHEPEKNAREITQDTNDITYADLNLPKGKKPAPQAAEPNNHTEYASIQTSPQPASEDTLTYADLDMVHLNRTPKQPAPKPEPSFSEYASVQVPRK
T1 sequence (Q08722 whole entry, looked up, the tested form may be a part): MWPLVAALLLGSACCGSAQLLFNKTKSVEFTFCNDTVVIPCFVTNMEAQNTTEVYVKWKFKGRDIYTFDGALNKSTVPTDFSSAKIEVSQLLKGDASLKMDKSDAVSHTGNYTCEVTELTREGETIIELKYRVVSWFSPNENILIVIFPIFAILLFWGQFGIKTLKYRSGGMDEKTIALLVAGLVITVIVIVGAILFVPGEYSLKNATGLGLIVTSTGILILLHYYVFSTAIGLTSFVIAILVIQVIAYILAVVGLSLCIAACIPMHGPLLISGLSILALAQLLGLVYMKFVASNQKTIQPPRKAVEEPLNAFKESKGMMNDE
Procedure, shortened: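 Inhibition of soluble CD47/SIRPalpha ectodomain association by titrated compounds, measured as 665/615 nm time-resolved FRET ratio after sequential 30 min room-temperature incubations.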

[6] = biological target: T1, Tyrosine-protein phosphatase non-receptor type substrate 1 (Homo sapiens) + Leukocyte surface antigen CD47 (Homo sapiens); experiment: CD47-SIRPalpha protein protein interaction - HTRF assay qHTS validation (AID 1347058; active means well fitted curve in the direction sought with a large enough effect in the signal ratio, not every such curve was filed as active; the % refers to the signal ratio; further: series mostly up to about 38 µM)
Procedure, shortened: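 Soluble extracellular domains (6His-CD47, Avi-tag-biotinylated SIRPalpha) in PBS pH 7.4 with 0.05% IGEPAL CA-630. Compounds were preincubated 30 min at RT with CD47 and anti-His-Eu, then SIRPalpha and SAV-XL665 were added. TR-FRET 665/615 ratio.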

[7] = biological target: T1, Tyrosine-protein phosphatase non-receptor type substrate 1 (Homo sapiens) + Leukocyte surface antigen CD47 (Homo sapiens); experiment: CD47-SIRPalpha protein protein interaction - Alpha assay qHTS validation (AID 1347059);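 further: bead proximity luminescence from CD47 binding SIRPalpha after compound preincubation with SIRPalpha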
Procedure, shortened: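 In PBS (pH 7.4) with 0.05% IGEPAL CA-630, compound is preincubated with biotin-Avi-SIRPalpha ectodomain before His-CD47 ectodomain and affinity beads are added. Light-protected room-temperature incubations; AlphaScreen readout.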

[8] = biological target: Parathyroid hormone/parathyroid hormone-related peptide receptor (Homo sapiens) (UniProt Q03431); experiment: qHTS for PTHR1 Agonists: Optimization Screen against the NCGC LOPAC library (AID 1347079);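 further: GloSensor cAMP luminescence in HEK-293 GP2 cells expressing human PTHR1 with IBMX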
Chain of Parathyroid hormone/parathyroid hormone-related peptide receptor (Homo sapiens) (Q03431 whole entry, looked up): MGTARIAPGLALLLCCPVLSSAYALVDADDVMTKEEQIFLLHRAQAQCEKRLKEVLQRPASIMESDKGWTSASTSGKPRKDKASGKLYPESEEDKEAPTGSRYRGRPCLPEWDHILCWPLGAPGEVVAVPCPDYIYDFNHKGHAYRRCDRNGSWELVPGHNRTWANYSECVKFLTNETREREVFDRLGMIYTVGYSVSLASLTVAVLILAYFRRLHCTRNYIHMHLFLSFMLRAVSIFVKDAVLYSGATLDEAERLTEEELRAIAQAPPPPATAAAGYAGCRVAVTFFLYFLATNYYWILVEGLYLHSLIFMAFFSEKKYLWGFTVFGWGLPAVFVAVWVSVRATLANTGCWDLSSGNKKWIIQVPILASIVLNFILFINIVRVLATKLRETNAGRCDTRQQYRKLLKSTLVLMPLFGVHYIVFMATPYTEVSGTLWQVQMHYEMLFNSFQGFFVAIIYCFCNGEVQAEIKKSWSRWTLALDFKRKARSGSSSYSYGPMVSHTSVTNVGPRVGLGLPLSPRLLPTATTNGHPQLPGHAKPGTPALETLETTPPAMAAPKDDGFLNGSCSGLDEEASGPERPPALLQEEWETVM
Procedure, shortened: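 Signal increase flags agonism. GP2 cells, derived from HEK-293, express human PTHR1 and a GloSensor cAMP construct.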

[9] = Natriuretic polypeptide receptor (hNpr1) antagonism - Pilot counterscreen GloSensor control cell line (AID 1347045; calls by dose curve; further: potency means the concentration at half of the fitted maximal effect)
Procedure, shortened: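 The SNP-driven cGMP luminescence signal (50 uM, 20 min, room temperature) was measured in GloSensor HEK293 control cells. Compounds were tested as a LOPAC titration series and preincubated for 30-50 min.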

Row | SMILES | Potency [1] | Potency [2] | Potency [3] | Potency [4] | Potency [5] | outcome [6] | Potency [7] | Potency [8] | Potency [9]
1 | Cn1cc(C2=C(c3ccc(Cl)cc3Cl)C(=O)NC2=O)c2ccccc21 | inactive | inactive | inactive | inactive | inactive | inactive | inactive | inactive | –
2 | CCCCCCCCCCCCCCCC(=O)NCC(COP(=O)([O-])OCC[N+](C)(C)C)OCC (stereo unspecified) | inactive | – | inactive | – | – | – | – | inactive | inactive
3 | O=C(O)[C@@H]1C[C@H](C(=O)O)N1 | inactive | inactive | inactive | – | – | – | – | inactive | inactive
4 | NCCSSCCN | inactive | inactive | – | inactive | inactive | inactive | – | inactive | inactive
5 | c1ccc(-c2ccccn2)nc1 | inactive | inactive | inactive | inactive | – | – | – | – | –
6 | COc1cccc(C(=O)NCCN2CCN(c3ccc(Cl)cc3)CC2)c1 | inactive | inactive | inactive | inactive | inactive | inactive | inactive | – | –
7 | O=C(c1ccc(OCCCc2cnc[nH]2)cc1)C1CC1 | inactive | inactive | inactive | inactive | inactive | inactive | inactive | inactive | –
8 | Nc1nc(Cl)nc2c1ncn2[C@@H]1O[C@H](CO)[C@@H](O)[C@H]1O | inactive | inactive | – | inactive | inactive | inactive | – | – | inactive
9 | CN1CCc2cc(O)c(O)cc2C(c2ccccc2)C1 (stereo unspecified) | inactive | inactive | inactive | – | – | – | – | inactive | inactive
10 | NC(=S)c1ccc[n+]([C@@H]2O[C@@H](COP(=O)([O-])OP(=O)(O)OC[C@H]3O[C@@H](n4cnc5c(N)ncnc54)[C@H](OP(=O)(O)O)[C@@H]3O)C(O)C2O)c1 (stereo partly specified) | inactive | inactive | – | inactive | inactive | inactive | – | inactive | inactive
11 | Clc1ccc(N2CCN(Cc3c[nH]c4ncccc34)CC2)cc1 | inactive | inactive | inactive | inactive | inactive | inactive | – | – | –
12 | C[N+](C)(C)CC(=O)[O-] | inactive | inactive | – | – | – | – | – | inactive | inactive
13 | CCCCC#Cc1nc(NC)c2ncn([C@@H]3O[C@H](CO)[C@@H](O)[C@H]3O)c2n1 | inactive | – | – | inactive | – | inactive | inactive | inactive | inactive
14 | Cc1cc(NC(=O)Nc2ccc3c(ccn3C)c2)sn1 | inactive | inactive | inactive | inactive | inactive | inactive | inactive | inactive | –
15 | C#CCN1C(C)=C(C(=O)OC)C(c2cccc([N+](=O)[O-])c2)C(C(=O)OCC)=C1C (stereo unspecified) | inactive | inactive | – | – | – | – | – | – | –
16 | COc1cc2nc(N3CCN(C(=O)OCc4ccccc4)C(C(=O)NC(C)(C)C)C3)nc(N)c2cc1OC (stereo unspecified) | inactive | – | inactive | – | – | – | – | inactive | inactive

Row | SMILES | Potency [1] | Potency [2] | Potency [3] | Potency [4] | Potency [5] | outcome [6] | Potency [7] | Potency [8] | Potency [9]
17 | CCc1c(C(=O)NCCc2ccc(N3CCCCC3)cc2)[nH]c2ccc(Cl)cc12 | inactive | inactive | inactive | – | – | – | – | inactive | inactive
18 | CCCCN1CCC(n2c(=O)[nH]c3ccccc32)CC1 | inactive | inactive | inactive | – | – | – | – | inactive | inactive
19 | COc1cc(C(O)CO)ccc1OS(=O)(=O)O (stereo unspecified) | inactive | inactive | – | inactive | inactive | inactive | – | – | inactive
20 | CN(C)CCCO[C@@H]1[C@H]2OC(C)(C)O[C@H]2O[C@@H]1[C@H](O)CO | inactive | inactive | inactive | – | – | – | – | inactive | inactive
21 | Cc1nc2sccn2c(=O)c1CCN1CCC(=C(c2ccccc2)c2ccc(F)cc2)CC1 | inactive | inactive | – | – | – | – | – | inactive | inactive
22 | COC(=O)c1c(C)[nH]c(C)c1C(=O)c1ccccc1Cc1ccccc1 | inactive | inactive | inactive | inactive | inactive | inactive | inactive | – | –
23 | CCOC(=O)N1CCN(/[N+]([O-])=N/Oc2ccc([N+](=O)[O-])cc2[N+](=O)[O-])CC1 | inactive | – | 10.4 µM (active) | inactive | inactive | – | – | inactive | 5.21 µM (active)
24 | CCCCCCCC/C=C\CCCCCCCC(=O)NCCO | inactive | inactive | inactive | inactive | inactive | inactive | inactive | inactive | –
25 | CN(C)c1nc2c(Br)c(Br)c(Br)c(Br)c2[nH]1 | inactive | inactive | inactive | – | – | – | – | inactive | inactive
26 | CN1CCC[C@H]1c1cccnc1 | inactive | inactive | – | – | – | – | – | inactive | inactive
27 | CNc1ncnc2c1ncn2[C@@H]1O[C@H](CO)[C@@H](O)[C@H]1O | inactive | inactive | – | inactive | inactive | inactive | inactive | inactive | inactive
28 | CO/N=C(\C(=O)N[C@@H]1C(=O)N2C(C(=O)O)=C(COC(C)=O)CS[C@H]12)c1csc(N)n1 | inactive | inactive | – | inactive | inactive | inactive | inactive | – | inactive
29 | CN1CCc2cc(NC(=O)Nc3cccnc3)ccc21 | inactive | inactive | inactive | inactive | inactive | inactive | – | – | –
30 | Cc1ccc(C(=O)O[C@H](C(=O)O)[C@@H](OC(=O)c2ccc(C)cc2)C(=O)O)cc1 (tested in a mixture with another compound) | inactive | – | inactive | – | – | – | – | inactive | inactive
31 | O=C1O/C(=C/Br)CCC1c1cccc2ccccc12 (stereo unspecified) | inactive | 19 µM (active) | 11.7 µM (active) | – | – | – | – | inactive | 16.5 µM (active)
32 | NCCNC(=O)c1ncsc1-c1cccc(F)c1 | inactive | inactive | inactive | – | – | – | – | inactive | inactive
